{
  "source": "the supplement of paper PMC10338343",
  "note": "± gives the standard deviation.",
  "data": [
    {"tested_on": "MILI (PIWIL2) piRISC loaded with L1MC piRNA (26 nt)", "assay": "pre-steady-state target cleavage rate (min^-1); guide: L1MC piRNA 5'p-UAACUAAAUACUAUGCAAGCUGUAGG; MIWI and MILI are mouse PIWI proteins and EfPiwi is from a freshwater sponge; tags in brackets are library labels; higher = faster piRNA-guided slicing of the target", "settings": "auxiliary factor: 500 nM mouse GTSF1", "outline": "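With or without 500 nM GTSF1 partner protein, 1 nM active affinity-purified piRISC carrying one synthetic guide was mixed with 0.1 nM transcribed, DNA-blocked target RNA library in HEPES–potassium acetate buffer at 33 °C for 0–8 or 0–960 min. Uncleaved targets were sequenced and normalised to depth and to weakly complementary targets, three trials were pooled, and k3 was capped at 0.0001 min^-1. The pre-steady-state cleavage rate came from a burst-and-steady-state fit.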", "values": [
      {"sequence": "UCCUGGAUGUCGUUGCAUAGUAUUUAGUAUA", "pre-steady-state target cleavage rate": "0.127 ± 0.03"},
      {"sequence": "UCCUGGAUCAGGAAGCAUAGUAUUUAGUUA", "pre-steady-state target cleavage rate": "0.0634 ± 0.0094"},
      {"sequence": "UCCUGGAUGUCCUUGCAUAGUAAUUUAGUUA", "pre-steady-state target cleavage rate": "0.0401 ± 0.013"},
      {"sequence": "UCCUGGAACAGCUUGCAAUGUAUUUAGUAA", "pre-steady-state target cleavage rate": "0.0829 ± 0.011"},
      {"sequence": "UCCUGCUCCAGCUUGCAUAGUAUUUAGUUA", "pre-steady-state target cleavage rate": "0.256 ± 0.017"},
      {"sequence": "UCCUGGAUGUCCUUGCAUAGUAUUUACGUUA", "pre-steady-state target cleavage rate": "0.11 ± 0.023"},
      {"sequence": "UCCUGGUACAGCUUGCAUAGUUAUUUAGUUA", "pre-steady-state target cleavage rate": "0.0143 ± 0.0076"},
      {"sequence": "UCCUGCUACAGCUUGCAUUGUAUUUUGUUA", "pre-steady-state target cleavage rate": "0.159 ± 0.024"},
      {"sequence": "UCCUGGAUGAGCUUGCAAAGUAUUUAGUAA", "pre-steady-state target cleavage rate": "0.085 ± 0.015"},
      {"sequence": "UCCUGGAUCAGCUUGCUAUGUAUUUAGUUA", "pre-steady-state target cleavage rate": "0.0176 ± 0.0068"},
      {"sequence": "UCCUGGAUCACCUUGCUUAGUAUUUAGUUA", "pre-steady-state target cleavage rate": "0.176 ± 0.025"},
      {"sequence": "UCCUGGAUGUCGUAGCAUAGUAUAUAGUUA", "pre-steady-state target cleavage rate": "0.0653 ± 0.016"},
      {"sequence": "UCCUGGAUCUGCUUGCAUAGUAUUUACUUA", "pre-steady-state target cleavage rate": "0.0527 ± 0.0096"},
      {"sequence": "UCCUGGAUGAGCUUCCUUAGUAUUUAGUUA", "pre-steady-state target cleavage rate": "0.132 ± 0.019"},
      {"sequence": "UCCUGGUACAGUCUUGCAUAGUAUUUAGUUA", "pre-steady-state target cleavage rate": "0.254 ± 0.033"},
      {"sequence": "UCCUGGAACAGCUUGCAUAGUUUUUAGUUA", "pre-steady-state target cleavage rate": "0.0586 ± 0.01"},
      {"sequence": "UCCUGGAUGAGCUUGCAUAGUAUUUAGAUA", "pre-steady-state target cleavage rate": "0.135 ± 0.031"},
      {"sequence": "UCCUGGAUGUGCUUGCAUUGUAAUUAGUUA", "pre-steady-state target cleavage rate": "0.0229 ± 0.0072"},
      {"sequence": "UCCUGGAUGAGCUUCCAAAGUAUUUAGUUA", "pre-steady-state target cleavage rate": "0.0331 ± 0.0072"},
      {"sequence": "UCCUGGAUGUCGUUGCAUAGUAUUUAGUUC [g2:g18:cont:t1C]", "pre-steady-state target cleavage rate": "0.0984 ± 0.01"},
      {"sequence": "UCCUGGAUGUCGAUGCAUAGUAAUUAGUUA", "pre-steady-state target cleavage rate": "0.0524 ± 0.011"},
      {"sequence": "UCCUGGAUGAGCAUGCAUAGUAUUUAGAUA", "pre-steady-state target cleavage rate": "0.166 ± 0.024"},
      {"sequence": "UCCUGGAUCAGCUUGCAAAGUAAUUAGUUA", "pre-steady-state target cleavage rate": "0.0974 ± 0.011"},
      {"sequence": "UCCUGGUACUGCUUGCAUACUAUUUAGUUA", "pre-steady-state target cleavage rate": "0.0502 ± 0.015"}
    ]}
  ]
}
